# uPA surface inh: inhibitors of cell surface uPA generation; cell surface uPA generation assay, qHTS; Potency, µM (highest dose often 38.3 µM), most hits filed as inhibitors; 0.31% of 330,000 active; AID 540303; active = well fitted inhibition curve with a large enough effect; inconclusive = small, poorly fitted or top-dose-only effect; inactive = no such curve, though single readings can be large or run the other way; tested in mouse RAW 264.7 cells; also: nearly all actives have a fitted effect of over 55% in size
# Rab9 prom act: Rab9 promoter activation; Huh7 Rab9 promoter-luciferase reporter, luminescence, 24 h; Potency, µM (top dose mostly 9.22 µM), hits mostly activators; 2.8% of 320,000 active; AID 485297; also: nearly all actives have a fitted effect of over 60% in size
#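 Quantitative HTS format; Huh7 Rab9-luciferase reporter cells (1500/well) receive compound 2 h post-plating, incubate 24 h at 37 °C, then get luciferase reagent for 10 min before luminescence reading.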
# NPC1 promoter act: NPC1 promoter activation; Huh7 NPC1 promoter luciferase reporter, 24 h; Potency, µM (titrated, usually from 9.22 µM), most hits filed as activators; 2.4% of 320,000 active; also: nearly all actives have a fitted effect of over 60% in size
#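 Readout is luciferase luminescence, reflecting NPC1 promoter activation in stably transfected Huh7 cells after 24 h compound exposure at 37 °C in reduced-serum medium with 10% FBS.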
# SMN2 splice enh: enhancers of SMN2 splice variant expression; HEK293 SMN2-luciferase splicing reporter, luminescence, 30-36 h; Potency, µM (top dose mostly 46.1 µM), hits mostly activators; 2.8% of 210,000 active; also: nearly all actives have a fitted effect of over 55% in size
#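 qHTS luciferase splicing reporter: luminescence rises when SMN2 exon 7 is included in transfected HEK293 cells. Compound exposure lasted 30-36 h at 37C, with 4.5 mM final sodium butyrate as control, followed by a ONE-Glo read.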
# ELG1 genotoxic: genotoxicity induction in ELG1-luciferase HEK293T cells; HEK293T ELG1-luciferase reporter, luminescence, 16 h; Potency, µM (titrated, usually from 46 µM), most hits filed as activators; 1.3% of 330,000 active; also: nearly all actives have a fitted effect of over 60% in size
#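 Step 1: seed 2,000 HEK293T ELG1-luciferase cells per well. Step 2: add compound or DMSO, incubate 16 hr at 37 °C. Step 3: ONE-Glo, 30 min at room temperature, read luminescence.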
# FLuc counter: firefly luciferase modulation, counter-screen for miR-21 project. P08659. purified FLuc, Km substrates, luminescence inhibition. Potency, µM (top dose mostly 57.5 µM), actives largely listed as inhibitors. 6.9% of 360,000 active. AID 588342; also: nearly all actives have a fitted effect of over 55% in size
# Target sequence (P08659 whole entry, looked up): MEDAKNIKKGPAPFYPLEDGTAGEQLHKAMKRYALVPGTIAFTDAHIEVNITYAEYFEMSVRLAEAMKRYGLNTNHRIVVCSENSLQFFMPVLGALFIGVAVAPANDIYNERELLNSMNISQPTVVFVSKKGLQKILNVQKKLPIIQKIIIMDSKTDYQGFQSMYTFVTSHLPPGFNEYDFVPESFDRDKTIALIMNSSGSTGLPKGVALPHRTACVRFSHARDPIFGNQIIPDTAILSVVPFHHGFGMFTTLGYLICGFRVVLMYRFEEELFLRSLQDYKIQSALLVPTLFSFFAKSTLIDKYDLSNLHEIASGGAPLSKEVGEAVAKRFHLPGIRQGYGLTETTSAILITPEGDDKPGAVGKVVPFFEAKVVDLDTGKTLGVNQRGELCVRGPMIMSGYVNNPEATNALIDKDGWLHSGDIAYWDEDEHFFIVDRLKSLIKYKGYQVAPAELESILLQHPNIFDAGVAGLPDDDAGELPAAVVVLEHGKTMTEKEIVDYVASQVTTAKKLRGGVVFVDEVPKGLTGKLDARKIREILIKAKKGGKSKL
#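 Purified P. pyralis luciferase (10nM final) with 10uM D-luciferin and 10uM ATP (Km levels) in 50mM Tris acetate pH 7.5, 10mM Mg acetate, 0.01% Tween-20, 0.05% BSA; qHTS 6-point titration, ~60 µM downward; luminescence read.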
# A number is an active result; 0 = inactive; ? = inconclusive; - = no result shown; [ ] = remark or other dose. A selection: hits, their analogues and other compounds. The true share with any hit is near 7.3%. Unless noted, calls follow the shape of the dose curve; as a rule, active = well fitted curve in the direction sought with a large enough effect; inconclusive = small, poorly fitted or top-dose-only effect, or another doubt; inactive = no such curve, though single readings can be large; an effect the other way counts as inactive or inconclusive.
SMILES,uPA surface inh,Rab9 prom act,NPC1 promoter act,SMN2 splice enh,ELG1 genotoxic,FLuc counter
O=S(=O)(Cl)c1ccccc1,-,-,-,0,-,-
O=C1c2ccccc2-c2cccc3cccc1c23,8.9µM,-,-,0,-,-
C[C@@H]1O[C@H](O[C@H]2C[C@@H](O)[C@@]3(CO)[C@H]4[C@@H](O)C[C@]5(C)[C@@H](C6=CC(=O)OC6)CC[C@]5(O)[C@H]4CC[C@]3(O)C2)[C@@H](O)[C@H](O)[C@@H]1O,-,-,-,0,-,-
Cn1c(=O)oc(=O)c2ccccc21,0,-,-,-,-,-
CC[C@@H]1CN2CCc3cc(OC)c(OC)cc3[C@H]2C[C@@H]1C[C@@H]1NCCc2cc(O)c(OC)cc21,-,-,-,0,-,-
CC(=O)c1ccc2c(c1)OCO2,0,0,0,0,0,0
O=P(Nc1cccnc1)(Oc1ccccc1)Oc1ccccc1,0,0,0,4µM,0,0
COc1ccc(OCCOc2cccc(C=C3C(=O)NC(=O)NC3=O)c2)cc1,-,0.11µM,0.32µM,-,0,8.5µM
Nc1c(C(=O)Nc2ccc(F)c(Cl)c2)sc2nc3c(cc12)N1CCC3CC1,-,-,-,0,-,8.5µM
O=P(O)(OP(=O)(O)c1ccccc1)c1ccccc1 (tested in a mixture with another compound),-,-,-,0[9.22 µM],-,-
Oc1c(Cl)c(Cl)cc(Cl)c1Cl,-,-,-,0,-,-
CC1CC(C)C(=O)[C@H](C(O)CC2CC(=O)NC(=O)C2)C1 (stereo partly specified),-,-,-,0,-,-
N/C(=N\N=C/c1ccc(-c2ccc(O)c(C(=O)O)c2)o1)N[N+](=O)[O-],-,0,0,0,0,27µM
C[C@@H](O)CN(CCN(C[C@@H](C)O)C[C@@H](C)O)C[C@@H](C)O.O=[N+]([O-])O.[Cu],-,-,-,0[9.22 µM],-,-
CN(C)C(=O)Oc1ccc(C(=O)c2ccccc2)cc1,0,0,0,0,0,?
Cc1ccc(N)c(C)c1,0,0,0,0,0,0
O=[N+]([O-])c1cc(Cl)c(Cl)c(Cl)c1,-,-,-,0,-,-
O=C(O)/C=C\c1ccc[c]([Sb])c1,-,-,-,0[9.22 µM],-,-
O=C(O)CCn1cc(C=C2C(=O)NC(=S)NC2=O)c(-c2cccc(Cl)c2)n1,0,0,0,-,0,21µM
c1ccc2c(CN3CCCCCC3)c[nH]c2c1,?,?,0,-,?,17µM
Nc1c(C(=O)Nc2ccc(Br)cc2F)sc2nc3c(cc12)N1CCC3CC1,-,-,-,0,-,0
Cc1cc(C(=O)CS(=O)(=O)c2ccccc2)cc(C)c1OC(=O)N(C)C,0,0.79µM,3.2µM,10µM,0,6.7µM
Oc1c(Cl)cc(Cl)cc1Cl,-,-,-,0,-,-
COc1ccc(C(=O)C(Cc2ccccc2)N(C)C)cc1 (stereo unspecified),-,0,0,0,0,0
COc1ccc(NP2(=O)OCC(C)(N)CO2)cc1 (stereo unspecified),0,-,-,-,-,-
SMILES,uPA surface inh,Rab9 prom act,NPC1 promoter act,SMN2 splice enh,ELG1 genotoxic,FLuc counter
c1cncc(CNc2cc(-c3ccc4c(c3)OCO4)ncn2)c1,-,-,-,10µM,-,-
O=C(Nc1nnc(-c2ccc3c(c2)CCCC3)o1)c1ccccc1,10µM,0,0,0,?,19µM
COC(=O)[C@@H]1C[C@H]1[C@@H](NP(=O)(c1ccccc1)c1ccccc1)c1ccccc1,?,0,0,10µM,18µM,0
Cc1cc(C(=O)N=Nc2c(O)n(C)c3ccccc23)c(C)o1,0,3.5µM,2.5µM,7.1µM,7.3µM,2.7µM
O=C(O)CCn1cc(C=C2C(=O)NC(=O)NC2=O)c(-c2ccc(Br)cc2)n1,0,0,0,0,0,0
CC1CCN(C(=O)COC(=O)c2cn(C)c3ccccc23)CC1,0,0,0,-,0,24µM
CCCCC/C=C\C/C=C\C/C=C\C/C=C\CCCC(=O)N[C@H](C)CO,-,-,-,0,-,-
O=C(NCc1cccs1)c1cc(C2CC2)on1,?,?,0,0,23µM,?
COc1ccc(NC2CC(=O)N(C(C)C)C2=O)cc1 (stereo unspecified),0,3.2µM,?,16µM,4.1µM,15µM
O=[N+]([O-])c1ccc(N=Nc2c(Cl)cc(O)cc2Cl)cc1,?,0,0,-,0,2.7µM
COc1ccc(C(=O)Nc2nnc(S(=O)(=O)N(CC(C)C)c3ccc(C)cc3)s2)cc1OC,-,-,-,-,-,8.5µM
O=c1[nH]c(=S)[nH]c(O)c1N=Nc1ccc2c(c1)OCCO2,0,2.5µM,?,-,?,0.85µM
O=c1[nH]c(O)c(N=Nc2ccc3c(c2)OCCO3)c(=O)[nH]1,0,0,0,0,?,1.5µM
O=c1[nH]c(=S)[nH]c(O)c1N=Nc1ccc2c(c1)OCO2,0,2.8µM,?,0,?,4.8µM
c1ccc(OP(Oc2ccccc2)Oc2ccccc2)cc1,-,-,-,0,-,-
CN(C)c1ccc(NC(=O)c2sc3nc4c(cc3c2N)N2CCC4CC2)cc1,-,-,-,0,-,0
O=C1c2ccccc2-c2cc3ccccc3cc21,0,-,-,-,-,-
ClCc1ccccc1,-,-,-,0,-,-
COc1cc2c(cc1O)[C@@H]1Cc3ccc(OC)c(O)c3CN1CC2,4.5µM,0,0,-,0,0
O=c1[nH]c(=S)[nH]c(O)c1N=Nc1ccc(S(=O)(=O)N2CCOCC2)cc1,0,0,0,-,0,0
COC(=O)[C@H]1C[C@@H]1[C@H](NP(=O)(c1ccccc1)c1ccccc1)c1ccccc1,0,0,0,0,0,0
CCCCNC(=O)n1c(NC(=O)OC)nc2ccccc21,-,-,-,0,-,-
O=C(O)c1cc[c]([Hg][S]c2ncnc3nc[nH]c23)cc1,-,-,-,0[9.22 µM],-,-
CCCC[N+](=O)[O-],-,-,-,0,-,-
COc1ccc2c(c1)NP(=S)(Oc1ccccc1)N2 (stereo unspecified),0,0,0,-,?,6.7µM
SMILES,uPA surface inh,Rab9 prom act,NPC1 promoter act,SMN2 splice enh,ELG1 genotoxic,FLuc counter
Cc1ccc(N=Nc2cc(C)ccc2N)cc1,0,0.32µM,0.5µM,-,0.46µM,0.19µM
N#Cc1cccc(NC(=O)c2sc3nc4c(cc3c2N)N2CCC4CC2)c1,-,-,-,-,-,12µM
c1ccc2c(CN3CCOCC3)c[nH]c2c1,0,0,0,-,0,0
COc1ccc(-c2cn(Cc3ccc(C(=O)c4ccccc4)cc3)nn2)cc1,?,?,?,-,18µM,11µM
CCOc1ccc(N2C(=O)/C(=C/c3ccco3)C(=O)NC2=S)cc1,0,0,0,-,0,?
Cc1ccc(Nc2nc(N)nc(CCl)n2)c(C)c1,4µM,0,0,-,0,11µM
COc1ccc(N(CC(=O)Nc2ccccc2C(F)(F)F)C2=NC3CS(=O)(=O)CC3S2)cc1 (stereo unspecified),?,0,0,-,0,0
COc1ccc(C[C@@H]2c3cc(O)c(OC)cc3CCN2C)cc1O,0,0,0,0,0,0
Cc1ccc2ccccc2c1C,-,-,-,0,-,-
COC(=O)[C@H]1C(=O)[C@H](C(=O)OC)[C@@H]2CC[C@H]1N2C,-,-,-,0[9.22 µM],-,-
CCC(=O)Oc1ccc(C(=O)Nc2cccc(C(=O)c3ccccc3)c2)cc1,0,0,0,0,0,17µM
Nc1n[nH]c(N)c1N=Nc1ccc2c(c1)OCO2,?,?,?,0,0,12µM
Cc1ccccc1N1C(=O)/C(=C/c2ccco2)C(=O)NC1=S,-,0,0,-,0,24µM

# Source: PubChem BioAssay
